Experimental data taken from PubChem BioAssay.
Activity calls are given as the source filed them.

Tests used:
[1] = binders of probe aFSTL3 on microarray, primary screen, stem cell growth factor project, biochemical, small-molecule microarray, fluorescence 635/667 (AID 1064); conditions: higher = more signal;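 note: measures binding of the biotinylated anti-FSTL3 antibody to printed compounds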
[2] = binders from COS7 lysate, DM2A8 probe, primary screen, torsin A project, cell lysate, small-molecule microarray, fluorescence 635/667 (AID 1065); conditions: higher = more signal, COS7 lysate expressing mutant human TOR1A
[3] = binders of probe aFGF2 on microarray, primary screen, stem cell growth factor project, biochemical, small-molecule microarray, fluorescence 635/667 (AID 1067); conditions: higher = more signal;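 note: measures binding of biotinylated aFGF2 protein to printed compounds on slides; z-score merges feature fluorescence and signal-to-noise across triplicate slides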
[4] = binders of probe aFGF10 on microarray, primary screen, stem cell growth factor project, biochemical, small-molecule microarray, fluorescence 635/667 (AID 1071); conditions: higher = more signal;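 note: score merges 667 nm spot intensity and signal to noise from triplicate slides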
[5] = biological target: Neurogenic locus notch homolog protein 2 (Homo sapiens) (UniProt Q04721); assay: Notch2 binders on small-molecule microarrays, primary screen, biochemical, small-molecule microarray, 635 nm fluorescence, stem cell growth factors (AID 1073); conditions: Notch2 binding, higher = more signal
Sequence of Neurogenic locus notch homolog protein 2 (Homo sapiens) (Q04721 whole entry, looked up, canonical isoform): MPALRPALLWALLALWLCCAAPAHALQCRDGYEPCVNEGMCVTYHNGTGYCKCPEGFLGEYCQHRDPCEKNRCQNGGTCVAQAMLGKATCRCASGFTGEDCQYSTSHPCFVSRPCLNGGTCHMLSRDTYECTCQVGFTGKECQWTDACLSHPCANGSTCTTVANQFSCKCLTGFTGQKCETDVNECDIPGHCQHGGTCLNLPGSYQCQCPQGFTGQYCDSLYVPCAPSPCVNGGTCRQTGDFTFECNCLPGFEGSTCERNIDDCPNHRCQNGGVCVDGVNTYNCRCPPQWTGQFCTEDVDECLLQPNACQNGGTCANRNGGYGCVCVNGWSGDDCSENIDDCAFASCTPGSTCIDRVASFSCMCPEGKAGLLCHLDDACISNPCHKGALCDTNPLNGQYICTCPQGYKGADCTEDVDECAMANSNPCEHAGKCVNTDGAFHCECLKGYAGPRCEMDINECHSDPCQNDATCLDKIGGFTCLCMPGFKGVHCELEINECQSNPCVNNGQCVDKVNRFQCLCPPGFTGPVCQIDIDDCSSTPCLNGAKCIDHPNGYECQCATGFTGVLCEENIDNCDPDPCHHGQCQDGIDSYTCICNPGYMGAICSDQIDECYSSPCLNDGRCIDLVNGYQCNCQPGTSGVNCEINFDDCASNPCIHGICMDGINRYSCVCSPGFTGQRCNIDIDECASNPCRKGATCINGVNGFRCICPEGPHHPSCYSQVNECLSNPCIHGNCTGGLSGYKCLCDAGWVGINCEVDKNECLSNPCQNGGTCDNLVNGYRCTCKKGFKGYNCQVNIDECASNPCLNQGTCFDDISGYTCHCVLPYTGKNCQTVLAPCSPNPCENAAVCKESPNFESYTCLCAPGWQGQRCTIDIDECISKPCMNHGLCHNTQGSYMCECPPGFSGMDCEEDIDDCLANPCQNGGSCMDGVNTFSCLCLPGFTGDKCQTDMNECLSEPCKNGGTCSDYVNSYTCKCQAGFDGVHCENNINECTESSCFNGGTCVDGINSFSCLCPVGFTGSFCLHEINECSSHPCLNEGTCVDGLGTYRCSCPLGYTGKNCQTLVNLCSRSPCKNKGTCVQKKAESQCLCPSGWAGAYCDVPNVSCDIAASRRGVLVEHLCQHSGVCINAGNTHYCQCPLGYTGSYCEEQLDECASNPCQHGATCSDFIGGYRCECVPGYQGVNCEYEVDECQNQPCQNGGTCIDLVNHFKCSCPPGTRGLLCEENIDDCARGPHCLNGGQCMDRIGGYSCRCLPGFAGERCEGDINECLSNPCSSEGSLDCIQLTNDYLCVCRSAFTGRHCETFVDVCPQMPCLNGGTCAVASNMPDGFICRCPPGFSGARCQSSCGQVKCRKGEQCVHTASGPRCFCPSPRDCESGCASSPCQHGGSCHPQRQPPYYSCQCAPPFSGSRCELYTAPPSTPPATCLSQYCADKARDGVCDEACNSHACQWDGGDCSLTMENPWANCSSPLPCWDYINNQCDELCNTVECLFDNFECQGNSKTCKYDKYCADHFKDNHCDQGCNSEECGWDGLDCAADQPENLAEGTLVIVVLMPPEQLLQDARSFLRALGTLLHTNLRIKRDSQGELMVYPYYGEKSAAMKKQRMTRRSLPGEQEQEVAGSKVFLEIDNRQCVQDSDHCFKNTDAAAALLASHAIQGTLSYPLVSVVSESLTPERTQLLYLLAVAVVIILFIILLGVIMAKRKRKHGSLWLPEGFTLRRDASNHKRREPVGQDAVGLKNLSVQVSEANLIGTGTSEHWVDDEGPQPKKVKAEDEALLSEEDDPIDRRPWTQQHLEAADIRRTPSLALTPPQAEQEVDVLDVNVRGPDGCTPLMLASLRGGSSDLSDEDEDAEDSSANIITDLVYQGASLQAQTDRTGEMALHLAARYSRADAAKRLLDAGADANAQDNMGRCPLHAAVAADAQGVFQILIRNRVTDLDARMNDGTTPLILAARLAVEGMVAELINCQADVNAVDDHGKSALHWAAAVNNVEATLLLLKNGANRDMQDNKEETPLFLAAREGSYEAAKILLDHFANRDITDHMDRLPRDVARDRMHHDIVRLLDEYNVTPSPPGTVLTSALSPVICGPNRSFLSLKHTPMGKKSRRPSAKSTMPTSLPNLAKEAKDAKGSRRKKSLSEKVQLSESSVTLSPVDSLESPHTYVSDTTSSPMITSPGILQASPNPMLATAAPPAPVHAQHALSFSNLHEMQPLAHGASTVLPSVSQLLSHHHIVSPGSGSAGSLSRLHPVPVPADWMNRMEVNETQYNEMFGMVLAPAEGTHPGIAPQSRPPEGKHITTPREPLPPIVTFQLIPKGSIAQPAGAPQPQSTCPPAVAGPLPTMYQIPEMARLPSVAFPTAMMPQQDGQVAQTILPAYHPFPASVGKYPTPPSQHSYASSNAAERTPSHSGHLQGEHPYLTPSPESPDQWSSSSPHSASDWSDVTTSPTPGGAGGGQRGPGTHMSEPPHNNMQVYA

[6] = biological target: Pro-neuregulin-1, membrane-bound isoform (Homo sapiens) (UniProt Q02297); assay: NRG1 binders on small-molecule microarrays, primary screen, psychiatric disease protein project, biochemical, small-molecule microarray, fluorescence 635/667 (AID 1075); conditions: NRG1 binding, 635 nm fluorescence, higher = more signal;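 note: score combines 667 nm spot fluorescence with signal to noise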
[7] = test system: Neuregulin-1 EGF-like domain; assay: binders of neuregulin-1 EGF-like domain, primary screen, biochemical, small-molecule microarray, 635 nm fluorescence (AID 1081); conditions: small-molecule microarray binding, higher = more signal;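 note: binding of the protein to compounds printed on small-molecule microarray slides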
[8] = FRG1 promoter luciferase signal modulators, primary screen, FRG1 inhibition for FSHD, cell-based, C2C12 myotubes, firefly/Renilla luciferase, luminescence (AID 1084); conditions: higher = more signal, called active from +8 up or from −8 down
[9] = binders of probe aFST on microarray, primary screen, stem cell growth factor project, biochemical, small-molecule microarray, fluorescence 635/667 (AID 1086); conditions: higher = more signal;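 note: score merges 667 nm fluorescence with signal-to-noise of each printed compound spot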
[10] = binders of probe aHhip on microarray, primary screen, stem cell growth factor project, biochemical, small-molecule microarray, fluorescence 635/667 (AID 1087); conditions: higher = more signal;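 note: score merges spot fluorescence at 667nm with spot signal to noise ratio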
[11] = test system: PRMT1 (protein arginine N-methyltransferase 1); assay: PRMT1 binders on small-molecule microarrays, primary screen, biochemical, small-molecule microarray, 635 nm fluorescence (AID 1088); conditions: small-molecule microarray binding, higher = more signal;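 note: binding of Prmt1 protein to compounds spotted on small-molecule microarray slides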
[12] = yeast growth modulation, basal conditions, primary screen, YJM789 clinical isolate, OD600, 24 h (AID 1089);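 note: growth of clinical yeast isolate S. cerevisiae YJM 789 seeded 1000 cells per well; test concentration not given here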; conditions: S. cerevisiae YJM789 growth, higher = more signal, called active from +8 up or from −8 down
[13] = fission yeast growth modulation, primary screen, strain 972, OD600, 24 h, no modulator (AID 1090);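 note: basal condition with compound alone and no growth modifier present; test concentration not given here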; conditions: S. pombe 972 growth, higher = more signal, called active from +8 up or from −8 down
[14] = S. cerevisiae growth modulation with rapamycin, primary screen, strain BY4716, OD600, 96 h (AID 1091); conditions: higher = more signal, called active from +8 up or from −8 down; note: test concentration not given here
[15] = biological target: Torsin-1A-interacting protein 2 (Homo sapiens) (UniProt Q8NFQ8); assay: LULL1 binders on small-molecule microarray, primary screen, cell lysate, human LULL1 lysate, 635/667 nm fluorescence (AID 1092); conditions: hLULL1 lysate binding, 635 nm fluorescence, higher = more signal;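 note: probe is lysate of COS7 cells overexpressing human LULL1; score merges per-feature 667 nm fluorescence with signal-to-noise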
[16] = E. coli growth modulation, two-sided OD650, primary screen, E. coli filamentation project, strain DRC41, 24 h (AID 1093); conditions: OD650, 24 h, higher = more signal, called active from +8 up or from −8 down;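 note: MC1000 strain lacking acrAB efflux and sulA so SOS filamentation is blocked; test concentration not given here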
[17] = small-molecule microarray binders of probe aLefty2, primary screen, biochemical, biotinylated probe, 635/667 nm fluorescence (AID 1094); conditions: higher = more signal;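 note: score merges spot fluorescence near 667 nm with spot signal-to-noise ratio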
[18] = test system: Noggin (protein binding on small-molecule microarray); assay: Noggin binders on small-molecule microarray, primary screen, biochemical, 635/667 nm fluorescence (AID 1095); conditions: 635 nm fluorescence, higher = more signal;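 note: score merges 667 nm feature fluorescence with signal to noise over triplicate slides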
[19] = biological target: Neurogenic locus notch homolog protein 3 (Homo sapiens) (UniProt Q9UM47); assay: NOTCH3 binders on small-molecule microarray, primary screen, biochemical, 635/667 nm fluorescence (AID 1096); conditions: NOTCH3 binding, 635 nm fluorescence, higher = more signal
Sequence of Neurogenic locus notch homolog protein 3 (Homo sapiens) (Q9UM47 whole entry, looked up): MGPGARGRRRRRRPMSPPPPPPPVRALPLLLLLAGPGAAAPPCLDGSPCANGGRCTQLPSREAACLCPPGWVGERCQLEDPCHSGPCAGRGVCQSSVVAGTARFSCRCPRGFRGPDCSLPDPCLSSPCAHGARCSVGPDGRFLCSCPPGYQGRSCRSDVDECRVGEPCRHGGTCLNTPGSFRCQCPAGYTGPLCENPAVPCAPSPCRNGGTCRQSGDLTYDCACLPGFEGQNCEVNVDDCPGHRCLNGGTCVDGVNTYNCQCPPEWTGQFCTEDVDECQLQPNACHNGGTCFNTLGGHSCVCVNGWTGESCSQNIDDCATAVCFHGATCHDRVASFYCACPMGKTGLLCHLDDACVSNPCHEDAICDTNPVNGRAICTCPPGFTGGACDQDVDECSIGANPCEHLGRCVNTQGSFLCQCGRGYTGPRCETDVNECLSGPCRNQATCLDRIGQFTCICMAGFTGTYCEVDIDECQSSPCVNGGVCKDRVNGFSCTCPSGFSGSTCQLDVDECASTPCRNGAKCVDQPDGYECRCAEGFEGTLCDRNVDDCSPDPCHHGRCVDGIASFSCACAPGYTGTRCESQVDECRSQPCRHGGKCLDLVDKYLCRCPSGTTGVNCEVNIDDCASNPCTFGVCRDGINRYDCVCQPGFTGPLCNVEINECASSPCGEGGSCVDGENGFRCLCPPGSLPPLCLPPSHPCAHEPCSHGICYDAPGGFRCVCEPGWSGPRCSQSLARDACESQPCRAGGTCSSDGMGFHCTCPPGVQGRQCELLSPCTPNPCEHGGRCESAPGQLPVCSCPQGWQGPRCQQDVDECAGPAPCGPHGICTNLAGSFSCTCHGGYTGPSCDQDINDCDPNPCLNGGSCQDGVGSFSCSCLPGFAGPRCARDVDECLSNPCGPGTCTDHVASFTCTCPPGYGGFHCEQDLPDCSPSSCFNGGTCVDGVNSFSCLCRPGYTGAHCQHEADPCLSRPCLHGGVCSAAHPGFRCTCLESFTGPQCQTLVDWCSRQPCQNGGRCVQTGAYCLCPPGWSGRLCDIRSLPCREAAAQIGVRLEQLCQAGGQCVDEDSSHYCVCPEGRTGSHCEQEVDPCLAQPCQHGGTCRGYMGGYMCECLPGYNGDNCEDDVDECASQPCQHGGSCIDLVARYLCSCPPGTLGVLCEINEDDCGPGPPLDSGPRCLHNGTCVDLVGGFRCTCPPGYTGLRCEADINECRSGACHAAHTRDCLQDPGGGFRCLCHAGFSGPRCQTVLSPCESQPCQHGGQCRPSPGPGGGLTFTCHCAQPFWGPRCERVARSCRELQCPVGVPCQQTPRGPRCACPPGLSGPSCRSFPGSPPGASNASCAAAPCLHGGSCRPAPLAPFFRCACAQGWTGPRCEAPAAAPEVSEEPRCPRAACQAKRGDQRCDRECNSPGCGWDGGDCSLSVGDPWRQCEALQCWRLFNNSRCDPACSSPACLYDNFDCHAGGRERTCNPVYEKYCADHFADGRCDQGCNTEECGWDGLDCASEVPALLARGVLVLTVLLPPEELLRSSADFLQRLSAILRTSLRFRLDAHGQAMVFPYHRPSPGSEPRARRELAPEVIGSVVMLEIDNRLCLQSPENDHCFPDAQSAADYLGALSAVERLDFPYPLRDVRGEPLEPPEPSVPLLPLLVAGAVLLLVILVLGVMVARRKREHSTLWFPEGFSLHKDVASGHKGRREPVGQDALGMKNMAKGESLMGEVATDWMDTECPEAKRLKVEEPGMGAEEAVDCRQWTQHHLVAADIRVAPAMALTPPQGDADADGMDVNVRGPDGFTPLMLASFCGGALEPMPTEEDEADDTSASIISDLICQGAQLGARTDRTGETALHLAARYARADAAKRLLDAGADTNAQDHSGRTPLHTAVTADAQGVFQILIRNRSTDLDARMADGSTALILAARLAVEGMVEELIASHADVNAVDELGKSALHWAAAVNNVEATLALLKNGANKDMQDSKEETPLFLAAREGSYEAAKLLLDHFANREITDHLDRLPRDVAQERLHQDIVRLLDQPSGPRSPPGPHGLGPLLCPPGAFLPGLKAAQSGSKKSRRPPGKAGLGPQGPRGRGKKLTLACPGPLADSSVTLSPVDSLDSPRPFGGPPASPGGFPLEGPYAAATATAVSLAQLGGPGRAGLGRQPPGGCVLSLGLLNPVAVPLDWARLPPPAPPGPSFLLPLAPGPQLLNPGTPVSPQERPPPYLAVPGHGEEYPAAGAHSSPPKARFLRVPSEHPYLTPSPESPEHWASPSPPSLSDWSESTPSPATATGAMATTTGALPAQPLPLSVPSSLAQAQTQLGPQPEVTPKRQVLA

[20] = small-molecule microarray binders of probe aEGFR, primary screen, biochemical, biotinylated probe, 635/667 nm fluorescence (AID 1097); conditions: higher = more signal;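 note: probe is a biotinylated anti-EGFR antibody binding compounds printed on slides; score combines fluorescence near 667 nm and signal to noise of each spot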

Compound | composite z-score [1] | composite z-score [2] | composite z-score [3] | composite z-score [4] | composite z-score [5] | composite z-score [6] | composite z-score [7] | z-score [8] | composite z-score [9] | composite z-score [10] | composite z-score [11] | z-score [12] | z-score [13] | z-score [14] | composite z-score [15] | z-score [16] | composite z-score [17] | composite z-score [18] | composite z-score [19] | composite z-score [20]
CC(=O)OC[C@H]1O[C@H](CC=NOC[C@@H](O)COCc2ccco2)C=C[C@@H]1OC(C)=O | -0.37 | 2.66 | -0.186 | -0.153 | -0.315 | -0.974 | 0.717 | -1.31 (inactive) | 0.621 | 0.212 | 1.54 | 0.441 (inactive) | -0.0992 (inactive) | 0.116 (inactive) | -0.275 | 0.53 (inactive) | 0.0658 | 1.77 | -0.084 | 0.495
O=C1[C@H]2[C@H]3[C@H](O)[C@H](O)CC(=NO[C@@H]4O[C@H](CO)[C@@H](O)[C@H](O)[C@H]4O)[C@H]3CC[C@H]2C(=O)N1C[C@@H]1CCCO1 | -0.151 | 1.07 | -0.121 | 0.126 | 0.57 | -0.506 | -0.744 | 0.189 (inactive) | 0.045 | -0.0994 | -0.099 | 0.539 (inactive) | 0.944 (inactive) | 0.734 (inactive) | -0.162 | 0.457 (inactive) | 0.0136 | 0.379 | 0.0492 | -0.0578
CC(C)=CCCC(C)=CCON=C1C[C@@H](O)[C@@H](O)[C@@H]2[C@@H]3C(=O)N(C4CCCCC4)C(=O)[C@@H]3CC[C@H]12 | -0.317 | 0.396 | -0.0725 | 0.548 | 0.535 | 0.475 | 0.255 | 0.0864 (inactive) | 0.53 | 0.408 | 1.52 | 0.194 (inactive) | -0.312 (inactive) | -0.382 (inactive) | 0.341 | 0.474 (inactive) | -0.0575 | 1.07 | 0.789 | 0.0065
Cc1ccc(S(=O)(=O)N[C@@H]2COC(=O)CC=C[C@@H](C)[C@H](NS(=O)(=O)c3ccc(C)cc3)COC(=O)[C@H](C)NC(=O)CC=C[C@H]2C)cc1 | 0.166 | 0.264 | -0.11 | -0.0539 | -1.12 | -0.921 | -0.744 | -0.138 (inactive) | -0.18 | -0.216 | -0.287 | -0.0073 (inactive) | 0.13 (inactive) | 0.147 (inactive) | -0.865 | 0.715 (inactive) | -0.291 | 0.354 | -0.632 | -0.16
COc1ccc(COC(=O)NN=C2C[C@@H](O)[C@@H](O)[C@@H]3[C@@H]4C(=O)N(Cc5ccc6c(c5)OCO6)C(=O)[C@@H]4CC[C@H]23)cc1 | 1.62 | -0.197 | -0.0269 | -0.0605 | -0.546 | -0.393 | -0.282 | 1.02 (inactive) | 0.648 | 0.0373 | 0.041 | 1.13 (inactive) | 0.713 (inactive) | -0.369 (inactive) | 0.259 | 0.434 (inactive) | 0.475 | -0.961 | -0.523 | -0.194
CC(=O)OC[C@H]1O[C@@H](ON=C(C)CCC(=O)OC[C@H]2O[C@H](C#Cc3ccccc3)C=C[C@@H]2Oc2ccc(C)cc2)[C@H](OC(C)=O)[C@@H](OC(C)=O)[C@@H]1OC(C)=O | -0.65 | 0.745 | 0.0309 | 1.12 | 0.951 | 0.51 | 0.938 | 0.66 (inactive) | 0.31 | -0.0994 | 1.54 | 0.82 (inactive) | 0.882 (inactive) | -0.211 (inactive) | 2.3 | 0.142 (inactive) | -0.122 | 1.36 | 0.936 | -0.0455
COC(=O)[C@H](C)NC(=O)CCC1CC(OC(=O)NCCc2ccc(F)cc2)CC2(CCCC(COC(=O)NCc3ccccc3)O2)O1 (stereo not given in full) | -0.749 | -0.126 | 0.0002 | 0.677 | 1.06 | 0.648 | 0.964 | 1.61 (inactive) | 0.65 | -0.305 | 1.53 | 0.59 (inactive) | 1.04 (inactive) | 0.932 (inactive) | 1.92 | -0.755 (inactive) | -0.0898 | 0.55 | 1.1 | -0.0314
O=C1C2=CC[C@H]3C(=O)N(Cc4ccccc4)C(=O)[C@H]3[C@H]2[C@H](O)[C@@H]2O[C@H]12 | -0.291 | -0.339 | -0.132 | 0.011 | 0.0297 | -0.0087 | 0.281 | 6.64 (inactive) | -0.351 | 0.176 | 0.0864 | -0.733 (inactive) | -2.12 (inactive) | -0.213 (inactive) | -1.23 | -0.559 (inactive) | -0.185 | -0.0873 | -0.95 | -0.125
CCN1C(=O)[C@H]2[C@H]3[C@H](O)[C@H](O)CC(=NNC(=O)OCc4ccccc4)[C@@H]3CC[C@H]2C1=O | 0.18 | -0.287 | -0.153 | 0.0519 | -0.311 | -0.003 | -0.514 | 0.639 (inactive) | 0.302 | -0.249 | -0.738 | -0.0309 (inactive) | -0.277 (inactive) | -0.133 (inactive) | 0.614 | 0.801 (inactive) | -0.044 | -0.0412 | -0.0028 | -0.118
CC#CCOCCC=C1c2ccccc2[C@@H](OC)[C@@H]1C | -0.35 | 0.575 | -0.143 | 0.452 | 0.105 | -0.361 | 0.244 | 0.181 (inactive) | 0.359 | 0.154 | 0.513 | -0.0953 (inactive) | -2.52 (inactive) | -0.933 (inactive) | 0.127 | 0.596 (inactive) | -0.0266 | 0.697 | 0.153 | 0.0579
